# In all, about 66,000 compounds went through this assay and about 960 (1.5%) showed an effect of 50% or more. Only a selection was taken, and strong results are over-represented in it overall.
# System: Trypanosoma brucei
# Assay: Trypanosoma brucei 72 hour study
# Format: functional, organism-based
# Design: scale not given: in the data most compounds retested in dose-response had high values
structure (smiles),measurement,setting,value
COc1ccccc1OCCc1cc(C2CCNC2)n[nH]1.Cl.Cl (stereo not given),Percent Effect,"30.3 µM, […]",-27.23%
CC(=O)N1CCN(C)CC(COCc2ccccc2)C1 (stereo not given),Percent Effect,"30.3 µM, […]",18.55%
CC(C)(C)C(=O)N1CCC(COCc2ccccc2)C1 (stereo not given),Percent Effect,"30.3 µM, […]",100.1%
Cc1cnc(C(=O)N2CCC(COCc3ccccc3)C2)cn1 (stereo not given),Percent Effect,"30.3 µM, […]",-6.003%
Cc1nn(C)c2c(=O)n(CC(=O)NCc3ccccn3)ccc12,Percent Effect,"30 µM, 30.03 µM",-0.211%
CC(C)C(CCO)NC(=O)Nc1cc(F)ccc1-n1cccn1 (stereo not given),Percent Effect,"30.3 µM, […]",-14.63%
CC(C)C(O)CCNC(=O)Nc1cc(F)ccc1-n1cccn1 (stereo not given),Percent Effect,"30.3 µM, […]",88.94%
C[S+]([O-])CCNC(=O)Nc1cc(F)ccc1-n1cccn1 (stereo not given),Percent Effect,"30.3 µM, […]",-162.3%
CN(CCO)C[C@@H]1CN(C2CCN(c3ccccc3Cl)CC2)C[C@@H]1CO,Percent Effect,"30 µM, 30.03 µM",13.3%
CC1CN(Cc2cccc(C#N)c2)CCN1c1ccc2nncn2n1 (stereo not given),Percent Effect,"30 µM, 30.03 µM",-20.22%
CC1CN(CC2CCCC2)CCN1c1ccc2nncn2n1 (stereo not given),Percent Effect,"30 µM, 30.03 µM",98.48%
CC1CN(Cc2cccnc2)CCN1c1ccc2nncn2n1 (stereo not given),Percent Effect,"30.3 µM, […]",7.126%
same,Percent Effect,"10 mM, 10 mM as filed; unlikely as a test dose",-16.61%
COc1cccc(CN2CCN(c3ccc4nncn4n3)C(C)C2)c1 (stereo not given),Percent Effect,"30 µM, 30.03 µM",97.2%
CC1CN(CC(=O)NC2CCCC2)CCN1c1ccc2nncn2n1 (stereo not given),Percent Effect,"30 µM, 30.03 µM",-13.42%
CC1CN(CC2CCCCC2)CCN1c1ccc2nncn2n1 (stereo not given),Percent Effect,"30 µM, 30.03 µM",-45.41%
CC(C)(C)c1nc(CNC(=O)N2CCc3ccccc3C2CO)no1 (stereo not given),Percent Effect,"30.3 µM, […]",6.013%
Cc1cc(C(=O)N2CCOC(c3nc(C(C)C)n[nH]3)C2)c(C)s1 (stereo not given),Percent Effect,"30.3 µM, […]",17.14%
CC(C)(CO)Nc1cc(-c2cn[nH]c2)ncn1.Cl,Percent Effect,"30.3 µM, […]",-11.12%
Cc1cc(-c2cnc(N3CCCC(C)C3)nc2-c2cccnc2C)on1.Cl (stereo not given),Percent Effect,"30.3 µM, […]",58.57%
Cc1cc(-c2cnc(N3CCCC(C)C3)nc2C(C)C)on1 (stereo not given),Percent Effect,"30.3 µM, […]",-16.22%
Cc1cc(-c2cnc(N3CCCCCC3)nc2-c2cccnc2C)on1,Percent Effect,"30.3 µM, […]",55.42%
Cc1cc(-c2cnc(N3CCC(O)CC3)nc2-c2cccnc2C)on1,Percent Effect,"30.3 µM, […]",-31.41%
Cc1cc(-c2cnc(N3CCOCC3)nc2-c2cccnc2C)on1,Percent Effect,"30.3 µM, […]",-10.3%
Cc1cc(-c2cnc(N3CCNC(=O)C3)nc2-c2cccnc2C)on1,Percent Effect,"30 µM, 30.03 µM",16.74%
Cc1ccc(-c2ccnc(NC(c3ncccc3C)C3CC3)n2)c(C)n1 (stereo not given),Percent Effect,"30 µM, 30.03 µM",-69.26%
CC(=O)N1CCO[C@@H]2CN(Cc3ccccc3F)C[C@@H]2C1.O=C(O)C(F)(F)F,Percent Effect,"30.3 µM, […]",-73.74%
O=C1OCCN1CC(=O)N1C[C@H]2CC[C@@H]1CN(Cc1cscn1)C2,Percent Effect,"30 µM, 30.03 µM",-38.65%
CNc1ccc(C(=O)N(C)Cc2ccc3ccccc3n2)cn1,Percent Effect,"30.3 µM, […]",5.672%
COc1ncccc1C(=O)N1CCC2(CC1)CC(OC)CO2.O=C(O)C(F)(F)F (stereo not given),Percent Effect,"30.3 µM, […]",-51.01%
COc1ncccc1C(=O)N1CC[C@]2(C[C@@H](Oc3cccnc3)CO2)C1.O=C(O)C(F)(F)F.O=C(O)C(F)(F)F,Percent Effect,"30 µM, 30.03 µM",55.04%
Cn1ccnc1C(=O)N1CCC2(CC1)CC(Oc1cccnc1)CO2.O=C(O)C(F)(F)F (stereo not given),Percent Effect,"30 µM, 30.03 µM",24.28%
Cn1ccc(C(=O)NC2CCC23CCN(CC2CCOCC2)CC3)c1.O=C(O)C(F)(F)F (stereo not given),Percent Effect,"30 µM, 30.03 µM",-17.43%
COCCN1CCCn2c(nc(CNS(C)(=O)=O)cc2=O)C1.O=C(O)C(F)(F)F,Percent Effect,"30.3 µM, […]",5.593%
CC(=O)N1N=C(c2ccccc2)OC1C(=O)NCCc1ccc(C)cc1 (stereo not given),Percent Effect,"30.3 µM, […]",99.94%
same,Percent Effect,"10 mM, 10 mM as filed; unlikely as a test dose",-45.21%
CC(=O)N1N=C(c2ccccc2)OC1C(=O)NCCc1ccc(Cl)cc1 (stereo not given),Percent Effect,"30.3 µM, […]",-41.87%
same,Percent Effect,"10 mM, 10 mM as filed; unlikely as a test dose",-29.49%
CC(=O)N1N=C(c2ccccc2)OC1C(=O)NCCc1ccc(O)cc1 (stereo not given),Percent Effect,"30.3 µM, […]",-23.74%
same,Percent Effect,"10 mM, 10 mM as filed; unlikely as a test dose",-98.13%
O=C(Cc1cccc(F)c1)N1CCn2cc(Cn3cccn3)nc2C1.O=C(O)C(F)(F)F,Percent Effect,"30.3 µM, […]",-215.4%
CC(C)c1n[nH]c(C2CN(C(=O)c3ccnc(C4CC4)n3)CCO2)n1 (stereo not given),Percent Effect,10 µM,-44.45%
Cc1nc2c(cc1C(=O)O)CCN(Cc1ccsc1)CC2.O=C(O)C(F)(F)F.O=C(O)C(F)(F)F,Percent Effect,"30.3 µM, […]",-6.304%
Cc1ncc(CN2CCOC(c3ccc(-c4cc[nH]n4)cn3)C2)s1 (stereo not given),Percent Effect,"30.3 µM, […]",-10.46%
Cc1ncc(CN2CCOC(c3ccc(-c4cnn(C)c4)cn3)C2)s1 (stereo not given),Percent Effect,"30.3 µM, […]",-5.677%
Cc1ncc(CN2CCOC(c3ccc(-c4ccccc4F)cn3)C2)s1 (stereo not given),Percent Effect,"30.3 µM, […]",93.67%
O=C(NC[C@]12COC[C@H]1CN(Cc1nccs1)C2)c1ccsc1.O=C(O)C(F)(F)F,Percent Effect,"30 µM, 30.03 µM",-41.51%
CN(C)CCN1CCN(Cc2cccc(C#N)c2)Cc2cccnc21.O=C(O)C(F)(F)F.O=C(O)C(F)(F)F.O=C(O)C(F)(F)F,Percent Effect,"30.3 µM, […]",-65.33%
CN1C(=O)[C@H]2CC[C@@H]1CN(S(=O)(=O)c1ccc(Cl)cc1Cl)C2,Percent Effect,"30 µM, 30.03 µM",13.71%
Cn1cc(C2CCCN2Cc2csc(-c3ccccc3)n2)cn1 (stereo not given),Percent Effect,10 µM,-15.89%

# From ChEMBL document CHEMBL3988442, “University of Dundee, Small-Polar-MMV Screening Library” (2021)
